Laboratory results published in PubChem BioAssay.
Records with an inconclusive call do not appear. Activity calls are given as the source filed them.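 Rule for the calls, unless noted: active = normalized viability below 100% at a tested concentration; inactive = the rest.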

Legend:
[1] = growth inhibition of DIPG glioma cells, dose response, cell-based, SU-DIPG-XVII, MIPE5.0, CellTiter-Glo, qHTS (AID 1347060; cut-off not given, nearly all actives have AC50 up to about 26 µM;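 for AC50: cells exposed to compound for 48 hours before viability readout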); details: SU-DIPG-XVII viability, CellTiter-Glo ATP luminescence
[2] = growth inhibition of DIPG glioma cells, dose response, cell-based, SU-DIPG-XIII, MIPE4.0, CellTiter-Glo, qHTS (AID 1347061; cut-off not given, nearly all actives have AC50 up to about 37 µM;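 note: cells exposed to compound for 48 hours before readout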); details: SU-DIPG-XIII viability, CellTiter-Glo ATP luminescence
[3] = growth inhibition of DIPG glioma cells, dose response, cell-based, JHH-DIPG-1, MIPE4.0, CellTiter-Glo, qHTS (AID 1347062; cut-off not given, nearly all actives have AC50 up to about 27 µM;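 for AC50: cells exposed to compound for two days before readout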); details: JHH-DIPG-1 viability, CellTiter-Glo ATP luminescence
[4] = growth inhibition of DIPG glioma cells, dose response, cell-based, SU-DIPG-IV, MIPE4.0, CellTiter-Glo, qHTS (AID 1347063; cut-off not given, nearly all actives have AC50 up to about 30 µM;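 note: compound exposure lasted 48 hours before the viability readout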); details: SU-DIPG-IV viability, CellTiter-Glo ATP luminescence
[5] = viability loss in pontine glioma line – cell-based, SU-DIPG-XXV, MIPE5.0, CellTiter-Glo, qHTS, dose response (AID 1347065; cut-off not given, nearly all actives have AC50 up to about 26 µM;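 note: cells exposed to compound for 48 hours before ATP readout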); details: CellTiter-Glo ATP luminescence
[6] = SU-DIPG-VI glioma cell viability, MIPE4.0 library, CellTiter-Glo luminescence, qHTS (AID 1347066; cut-off not given, nearly all actives have AC50 up to about 30 µM;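 note: cells exposed to compound for 48 hours before readout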); details: CellTiter-Glo ATP luminescence
[7] = JHH-DIPG-1 glioma cell viability, MIPE5.0 library, CellTiter-Glo luminescence, qHTS (AID 1347067; cut-off not given, nearly all actives have AC50 up to about 26 µM;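 note: cells exposed to compound for 48 hours before readout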); details: JHH-DIPG-1 glioma viability, CellTiter-Glo ATP luminescence
[8] = SU-DIPG-XXV glioma cell viability, MIPE5.0 library, qHTS (AID 1347068; cut-off not given, nearly all actives have IC50 up to about 30 µM;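 for IC50: cells exposed to compound for 48 hours before viability readout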)
[9] = modifiers of HSF1 nuclear foci, imaging, Selleck Cancer Library (AID 1347162; in the data active = plate-normalised HSF1 focus index below about 0.46); details: human cells, at 10 µM; SSMD: measured here: HSF1 foci SSMD mean; cell count: measured here: cell number; plate-normalised HSF1 focus index: stronger effect = lower value
[10] = ovarian cancer cell viability with rucaparib, profiling panel, oncology-focused library, rucaparib conditional (AID 1508598); details: patient-derived ovarian cancer cells, CellTiter-Glo viability, 144 h, stronger effect = lower value
[11] = at 0.000305 µM, OCI-C5x cells, with rucaparib 10 µM, 100% = cells with rucaparib alone
[12] = at 0.000305 µM, OCI-C5x cells, without rucaparib
[13] = at 0.000305 µM, OCI-P5x cells, with rucaparib 20 µM, 100% = cells with rucaparib alone
[14] = at 0.000305 µM, OCI-P5x cells, without rucaparib
[15] = at 0.00122 µM, OCI-C5x cells, with rucaparib 10 µM, 100% = cells with rucaparib alone
[16] = at 0.00122 µM, OCI-C5x cells, without rucaparib
[17] = at 0.00122 µM, OCI-P5x cells, with rucaparib 20 µM, 100% = cells with rucaparib alone
[18] = at 0.00122 µM, OCI-P5x cells, without rucaparib
[19] = at 0.00488 µM, OCI-C5x cells, with rucaparib 10 µM, 100% = cells with rucaparib alone
[20] = at 0.00488 µM, OCI-C5x cells, without rucaparib
[21] = at 0.00488 µM, OCI-P5x cells, with rucaparib 20 µM, 100% = cells with rucaparib alone
[22] = at 0.00488 µM, OCI-P5x cells, without rucaparib
[23] = at 0.0195 µM, OCI-C5x cells, with rucaparib 10 µM, 100% = cells with rucaparib alone
[24] = at 0.0195 µM, OCI-C5x cells, without rucaparib
[25] = at 0.0195 µM, OCI-P5x cells, with rucaparib 20 µM, 100% = cells with rucaparib alone
[26] = at 0.0195 µM, OCI-P5x cells, without rucaparib
[27] = at 0.0781 µM, OCI-C5x cells, with rucaparib 10 µM, 100% = cells with rucaparib alone
[28] = at 0.0781 µM, OCI-C5x cells, without rucaparib
[29] = at 0.0781 µM, OCI-P5x cells, with rucaparib 20 µM, 100% = cells with rucaparib alone
[30] = at 0.0781 µM, OCI-P5x cells, without rucaparib
[31] = at 0.313 µM, OCI-C5x cells, with rucaparib 10 µM, 100% = cells with rucaparib alone
[32] = at 0.313 µM, OCI-C5x cells, without rucaparib
[33] = at 0.313 µM, OCI-P5x cells, with rucaparib 20 µM, 100% = cells with rucaparib alone
[34] = at 0.313 µM, OCI-P5x cells, without rucaparib
[35] = at 1.25 µM, OCI-C5x cells, with rucaparib 10 µM, 100% = cells with rucaparib alone
[36] = at 1.25 µM, OCI-C5x cells, without rucaparib
[37] = at 1.25 µM, OCI-P5x cells, with rucaparib 20 µM, 100% = cells with rucaparib alone
[38] = at 1.25 µM, OCI-P5x cells, without rucaparib
[39] = at 5 µM, OCI-C5x cells, with rucaparib 10 µM, 100% = cells with rucaparib alone
[40] = at 5 µM, OCI-C5x cells, without rucaparib
[41] = at 5 µM, OCI-P5x cells, with rucaparib 20 µM, 100% = cells with rucaparib alone
[42] = at 5 µM, OCI-P5x cells, without rucaparib

CN(C)C/C=C/C(=O)Nc1cc2c(Nc3ccc(F)c(Cl)c3)ncnc2cc1O[C@H]1CCOC1
AC50 [1]: 13.2 µM (active)
AC50 [2]: 23.5 µM (active)
AC50 [3]: 16.6 µM (active)
AC50 [4]: 16.6 µM (active)
AC50 [5]: 8.33 µM (active)
AC50 [6]: 29.6 µM (active)
AC50 [7]: 9.34 µM (active)
IC50 [8]: 4.17 µM (active)
SSMD [9]: -10.2
cell count [9]: 6000
plate-normalised HSF1 focus index [9]: 0.64 (inactive)
viability [10, 11]: 118% (inactive)
viability [10, 12]: 114% (inactive)
viability [10, 13]: 123% (inactive)
viability [10, 14]: 107% (inactive)
viability [10, 15]: 116% (inactive)
viability [10, 16]: 100% (active)
viability [10, 17]: 97.9% (active)
viability [10, 18]: 99.7% (active)
viability [10, 19]: 107% (inactive)
viability [10, 20]: 80.6% (active)
viability [10, 21]: 117% (inactive)
viability [10, 22]: 99.9% (active)
viability [10, 23]: 70.1% (active)
viability [10, 24]: 66.7% (active)
viability [10, 25]: 102% (inactive)
viability [10, 26]: 96.3% (active)
viability [10, 27]: 67.5% (active)
viability [10, 28]: 69.5% (active)
viability [10, 29]: 122% (inactive)
viability [10, 30]: 94.8% (active)
viability [10, 31]: 62.7% (active)
viability [10, 32]: 63.1% (active)
viability [10, 33]: 120% (inactive)
viability [10, 34]: 94.2% (active)
viability [10, 35]: 6.05% (active)
viability [10, 36]: 46% (active)
viability [10, 37]: 8.68% (active)
viability [10, 38]: 66.6% (active)
viability [10, 39]: 3.87% (active)
viability [10, 40]: 22.5% (active)
viability [10, 41]: 0.219% (active)
viability [10, 42]: 6.79% (active)

CNC1CCC(N(Cc2cccc(-c3ccncc3)c2)C(=O)c2sc3c(F)ccc(F)c3c2Cl)CC1 (stereo unspecified)
AC50 [1]: 23.5 µM (active)
AC50 [2]: 14.8 µM (active)
AC50 [3]: 26.4 µM (active)
AC50 [4]: 23.5 µM (active)
AC50 [5]: 18.6 µM (active)
AC50 [6]: 23.5 µM (active)
AC50 [7]: 26.3 µM (active)

CC(C)Nc1cc(C(F)(F)F)cc2nc(NC(=O)c3cccnc3)nn12
outcome [1]: inactive
outcome [2]: inactive
outcome [3]: inactive
outcome [4]: inactive
outcome [5]: inactive
outcome [6]: inactive
outcome [7]: inactive
outcome [8]: inactive

Cc1ccc(C(=O)N(CCCN)[C@@H](c2oc3cc(Cl)ccc3c(=O)c2Cc2ccccc2)C(C)C)cc1
AC50 [1]: 0.0332 µM (active)
outcome [2]: inactive
AC50 [3]: 14.8 µM (active)
AC50 [4]: 29.6 µM (active)
AC50 [5]: 0.0118 µM (active)
AC50 [6]: 8.33 µM (active)
AC50 [7]: 1.66 µM (active)
IC50 [8]: 0.0417 µM (active)
SSMD [9]: 0.849
cell count [9]: 6430
plate-normalised HSF1 focus index [9]: 1.05 (inactive)
viability [10, 11]: 50.8% (active)
viability [10, 12]: 63.1% (active)
viability [10, 13]: 62% (active)
viability [10, 14]: 22.5% (active)
viability [10, 15]: 56.4% (active)
viability [10, 16]: 61.8% (active)
viability [10, 17]: 50.3% (active)
viability [10, 18]: 19.3% (active)
viability [10, 19]: 54.9% (active)
viability [10, 20]: 63.8% (active)
viability [10, 21]: 58.3% (active)
viability [10, 22]: 18.4% (active)
viability [10, 23]: 57.6% (active)
viability [10, 24]: 55.3% (active)
viability [10, 25]: 55.3% (active)
viability [10, 26]: 19.7% (active)
viability [10, 27]: 54.6% (active)
viability [10, 28]: 50.1% (active)
viability [10, 29]: 51.5% (active)
viability [10, 30]: 20.3% (active)
viability [10, 31]: 54.9% (active)
viability [10, 32]: 50.6% (active)
viability [10, 33]: 55.7% (active)
viability [10, 34]: 19.2% (active)
viability [10, 35]: 49.2% (active)
viability [10, 36]: 49% (active)
viability [10, 37]: 48.4% (active)
viability [10, 38]: 17.8% (active)
viability [10, 39]: 4.98% (active)
viability [10, 40]: 4.99% (active)
viability [10, 41]: 0.708% (active)
viability [10, 42]: 6.42% (active)
